In all, about 410,000 compounds went through this assay and about 5,000 (1.2%) were called active. A call without a number means that no potency is given here. About 13% were inconclusive and are not listed. The call rests on the fitted dose curve; in most records, active means well fitted inhibition curve with a large enough effect; inconclusive means small, poorly fitted or top-dose-only effect; inactive means no such curve, though single readings can be large or run the other way. The full list was thinned out, with actives kept by preference.
Test: qHTS for Inhibitors of TGF-b; further: nearly all actives have a fitted effect of over 65% in size
Conditions: HepG2 CAGA-GFP TGF-b/SMAD3 reporter, GFP fluorescence, 18 h, TGF-beta stimulated, 500 pg/mL final; series mostly up to 46.1 µM
Outline: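 Using HEPG2 CAGA-GFP reporter cells at 1000 cells/well, we pinned test compounds, stimulated with recombinant TGF-beta (500 pg/mL final) and measured total well GFP after 18 h.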
With `O=C(NCc1ccc2c(c1)OCO2)C12CC3CC(CC(C3)C1)C2` the Potency was “inactive”. In the case of `COc1ccc(C(=O)COC(=O)CCCC(=O)Nc2cc(C(F)(F)F)ccc2Cl)cc1`, the Potency is reported as “inactive”. For `Cc1ccc(CC2(C)C(=O)Nc3ccc(OC(F)(F)F)cc32)cc1` (configuration not stated), the Potency was 15.8 µM (active). In the case of `Nc1ccc(/C=C/c2ccnc3ccccc23)c([N+](=O)[O-])c1`, the Potency is reported as “inactive”. For `CCc1ccc(CNC(=O)c2cc3cc4ccc(OC)cc4nc3o2)cc1`, the Potency was “inactive”. With `COc1ccc(-c2onc(C)c2C)cc1S(=O)(=O)NCc1cccs1` the Potency was “inactive”. With `O=C(Cc1coc2ccc3ccccc3c12)NCc1cccs1` the Potency was “inactive”. With `Cc1c(Cl)cccc1NC(=O)CCS(=O)(=O)c1ccc2c(c1)oc(=O)n2C` the Potency was “inactive”. In the case of `Cc1ccc(C)c(N2CCN(S(=O)(=O)c3ccc4c(c3)oc(=O)n4C)CC2)c1`, the Potency is reported as “inactive”. In the case of `O=C(Nc1ccccc1Cl)N1CCC(CN2CCCC2)CC1`, the Potency is reported as “inactive”. For `CCOC(=O)c1cnc2c(C)cc(C)cc2c1Nc1ccc(N2CCOCC2)cc1`, the Potency was “inactive”. For `C[C@@]12C(=O)N(c3cccc(Br)c3)C(=O)N1[C@H](c1ccc(Cl)cc1)[C@@H]1C(=O)N(C3CCCCC3)C(=O)[C@@H]12`, the Potency was 11.2 µM (active). For `CC(C)c1cc(C(=O)NC2CCCCCC2)c2ccccc2n1`, the Potency was “inactive”. In the case of `CCNS(=O)(=O)c1ccc(NC(=O)c2cncc(Br)c2)cc1`, the Potency is reported as “inactive”. For `CNc1nc(Nc2ccc(C)c(Cl)c2)nc(N)c1[N+](=O)[O-]`, the Potency was 11.2 µM (active). For `COc1ccc(NS(=O)(=O)c2ccc(N3CCOCC3)c(NC(=O)c3ccccc3Br)c2)cc1`, the Potency was “inactive”. For `CN1CCN(c2ccc([N+](=O)[O-])c(Sc3nc4ccccc4[nH]3)c2)CC1`, the Potency was “inactive”. For `COc1ccc(OC)c(NC(=O)C2CCN(S(=O)(=O)c3ccc(C)cc3)CC2)c1`, the Potency was “inactive”. With `C=C1C=C(C(F)F)n2ncc(C(=O)NCCc3ccccc3OC)c2N1` the Potency was “inactive”. With `CCOc1cc(/C=C(\C#N)C(=O)Nc2ccccc2C)ccc1OCc1cc(=O)n2nc(CC)sc2n1` the Potency was “inactive”. For `Cc1oc2c(F)c(F)c(F)c(F)c2c1S(=O)(=O)Nc1cccc(C(F)(F)F)c1`, the Potency was 7.08 µM (active). For `Cc1ccccc1-c1nc(SCC(=O)N(C)c2ccccc2)c2c(=O)n(C)c(=O)n(C)c2n1`, the Potency was “inactive”. With `COc1cccc(CNC(=O)c2cccnc2Sc2ccc(Cl)cc2)c1` the Potency was “inactive”. In the case of `CCc1ccc(NC(=O)CCS(=O)(=O)c2cc3c(cc2Cl)NC(=O)CO3)cc1`, the Potency is reported as “inactive”. In the case of `Cc1ccc2nc(COc3ccccc3NC(=O)Nc3ccc(F)c(Cl)c3)cc(=O)n2c1`, the Potency is reported as “inactive”. In the case of `COc1ccc(NC(=O)CN2C(=O)NC(C)(c3ccccc3)C2=O)cn1` (configuration not stated), the Potency is reported as “inactive”. For `O=C(NCCCN1CCOCC1)c1ccc2c(c1)N(Cc1cccc(F)c1)C(=O)c1ccccc1S2`, the Potency was 11.2 µM (active).

— PubChem BioAssay AID588855 (National Center for Advancing Translational Sciences (NCATS), 2011)
Potency means the concentration at half of the fitted maximal effect.
